Source: PubChem BioAssay (several laboratories)
CF NFkB block: inhibitors of PAF-induced NF-kB signaling, primary screen, cell-based, GFP fluorescence, uHTS. AID 588850, 2011. inhibition, % at 5 µM. actives 0.86% (n = 360,000). KKLEB NF-kB-GFP reporter, GFP fluorescence overnight;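 active means at least 50% inhibition at 5 µM, scaled per plate between neutral and stimulator controls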;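 further: PAF is a Pseudomonas aeruginosa culture filtrate used as stimulus; plate controls were PAF-stimulated DMSO wells for no effect and unstimulated DMSO wells for full effect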
KKLEB cytotox: cytotoxicity in KKLEB CF airway cells, primary screen, cytotoxicity control for CF NF-kB inhibitor project, cell-based, uHTS, fluorescence assay plates. KKLEB CF airway cells viability, ATPlite luminescence, overnight; active compounds read low; cells stimulated with P. aeruginosa culture filtrate. activity change (cytotoxicity), % at 5 µM. actives 0.36% (n = 360,000);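 active means corrected activity change at or below -50% at 5 µM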
TRPM1 prom inh: inhibitors of MITF-dependent TRPM1 promoter reporter, primary screen, cell-based, SK-MEL-5, single point, luciferase | inhibition, % at 12.5 µM | SK-MEL-5 TRPM1 promoter luciferase, 24 h | actives 0.83% (n = 330,000);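 active means mean inhibition across replicates of 60% or more, whatever share of single replicates reaches that level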
Peg3 prom inh: Peg3 promoter-driven luciferase inhibitors, primary screen, cell-based, HeLa, luciferase luminescence; HeLa PEG-Prom luciferase reporter, overnight; inhibition, % at 20 µM; actives 1.7% (n = 360,000); AID 588405, 2011;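 active means inhibition of at least 50% at 20 µM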
HIF-2a inh: HIF-2a reporter inhibitors, primary screen, luminescence, 786-0 RCC cells; 786-0 RCC cells HIF-2a reporter, luciferase luminescence, overnight; inhibition, % at 18.8 µM; AID 624352, 2012; actives 0.72% (n = 360,000);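 active means inhibition of the luminescence signal of 40% or more relative to plate controls, in a single-dose primary screen at 18.75 µM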
ABHD5 PLIN5 PPI: ABHD5-PLIN5 interaction inhibitors, primary screen, cell lysate, split luciferase complementation, luminescence | Perilipin-5 (Homo sapiens) + 1-acylglycerol-3-phosphate O-acyltransferase ABHD5 (Homo … | inhibition, % at 4 µM | Split G. princeps luciferase complementation, 4 h | AID 602281, 2012 | actives 0.78% (n = 360,000);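 active means inhibition above the mean inhibition across every tested compound plus 3 SD, cut at about 22% in these data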;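 further: 0% = DMSO only wells and the 100% control is not disclosed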
ABHD5-PLIN5 conf: ABHD5-PLIN5 interaction inhibitors, confirmation, biochemical, luminescence | shares compounds with ABHD5 PLIN5 PPI | inhibition, % at 4 µM | actives 67% (n = 2,200) | AID 651612, 2012; in the data active means inhibition above about 23%;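 further: 0% = DMSO vehicle wells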
HNF4 split-luc: HNF4 dimerization inhibitors, counter-screen for ABHD5-PLIN5 interaction inhibitor project, biochemical, split-luciferase complementation, luminescence; shares compounds with ABHD5 PLIN5 PPI; inhibition, % at 4 µM; actives 77% (n = 2,200); AID 651674, 2012;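 active means mean inhibition across replicate wells exceeding the computed hit threshold, cut at about 13% in these data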;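 further: light from luciferase halves that rejoin when HNF4 fusion proteins dimerize; 0% = DMSO only wells and the 100% control is not given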
Target sequence (P41235 whole entry, looked up, the tested form may be a part): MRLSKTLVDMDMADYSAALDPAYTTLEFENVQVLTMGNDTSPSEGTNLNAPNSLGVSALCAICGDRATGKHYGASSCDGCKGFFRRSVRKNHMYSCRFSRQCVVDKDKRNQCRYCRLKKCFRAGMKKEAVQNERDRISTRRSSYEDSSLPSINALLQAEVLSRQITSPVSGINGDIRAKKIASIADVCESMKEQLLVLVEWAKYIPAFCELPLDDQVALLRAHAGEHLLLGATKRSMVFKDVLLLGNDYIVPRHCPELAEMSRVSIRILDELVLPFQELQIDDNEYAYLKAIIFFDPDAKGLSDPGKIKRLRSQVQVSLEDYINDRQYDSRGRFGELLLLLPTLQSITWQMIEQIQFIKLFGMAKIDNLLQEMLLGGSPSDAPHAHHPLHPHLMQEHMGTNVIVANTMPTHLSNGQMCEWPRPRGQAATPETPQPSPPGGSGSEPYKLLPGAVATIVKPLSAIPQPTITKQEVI
* = called active by the depositor. Hits are enriched below; roughly 3% of the tested compounds scored in any of these assays.

Results for CC(=NNc1nc2ccccc2o1)c1ncccn1 ?
CF NFkB block: 2; KKLEB cytotox: -14; TRPM1 prom inh: 40; Peg3 prom inh: -51; HIF-2a inh: -186; ABHD5 PLIN5 PPI: 3

What do the screens show for `Cc1cccc(NC(=O)CCC2CCN(C(=O)C3CC=CCC3)CC2)c1` (stereo not given)?
CF NFkB block: -15; KKLEB cytotox: 6; TRPM1 prom inh: -1; Peg3 prom inh: 8; HIF-2a inh: 5; ABHD5 PLIN5 PPI: 1

Results for N#Cc1cc2c(=O)n3ccccc3nc2n(Cc2ccco2)c1=NC(=O)c1ccco1 ?
CF NFkB block: 3; KKLEB cytotox: -4; TRPM1 prom inh: 6; Peg3 prom inh: 9; HIF-2a inh: 11; ABHD5 PLIN5 PPI: 50*; ABHD5-PLIN5 conf: 7; HNF4 split-luc: 26*

How did COc1ccc(/C=C/C(=O)c2ccc(Cl)s2)cc1O do in these assays?
CF NFkB block: 0; KKLEB cytotox: -4; TRPM1 prom inh: -66; Peg3 prom inh: -149; HIF-2a inh: -92; ABHD5 PLIN5 PPI: 42*; ABHD5-PLIN5 conf: 54*; HNF4 split-luc: 43*

Results for O=C(/C=C/c1ccccc1O)c1ccccc1 ?
CF NFkB block: -18; KKLEB cytotox: -8; TRPM1 prom inh: -16; Peg3 prom inh: -24; HIF-2a inh: -38; ABHD5 PLIN5 PPI: 29*; ABHD5-PLIN5 conf: 79*; HNF4 split-luc: 64*

Results for CCN(CC(=O)NC1CCS(=O)(=O)C1)S(=O)(=O)c1c(C)c(C)cc(C)c1C (stereo not given) ?
CF NFkB block: 27; KKLEB cytotox: -2; TRPM1 prom inh: 4; Peg3 prom inh: -2; HIF-2a inh: 4; ABHD5 PLIN5 PPI: -11

How did Cc1ccc(-c2csc(Nc3ccc(S(N)(=O)=O)cc3)n2)o1 do in these assays?
CF NFkB block: -22; KKLEB cytotox: 12; TRPM1 prom inh: -21; Peg3 prom inh: -22; HIF-2a inh: -4; ABHD5 PLIN5 PPI: 32*; ABHD5-PLIN5 conf: 65*; HNF4 split-luc: 100*

How did Cc1cc(C)nc(N2N=C(C(C)(C)C)CC2=O)n1 do in these assays?
CF NFkB block: 9; KKLEB cytotox: -3; TRPM1 prom inh: -6; Peg3 prom inh: 11; HIF-2a inh: 2; ABHD5 PLIN5 PPI: 37*; ABHD5-PLIN5 conf: 7; HNF4 split-luc: 26*

Results for CCC[C@@H](CN1CCC[C@H]1CN1C(N)=NC[C@@H]1Cc1ccccc1)N1C[C@@H](Cc2ccccc2)N(CCc2ccc(Cl)c(Cl)c2)C1=N ?
CF NFkB block: 2; KKLEB cytotox: 7; TRPM1 prom inh: -12; Peg3 prom inh: -19; HIF-2a inh: 1; ABHD5 PLIN5 PPI: 29*; ABHD5-PLIN5 conf: 11; HNF4 split-luc: -2

What do the screens show for `O=[N+]([O-])c1ccc(C2CC(c3ccccc3)=Nc3ccccc3S2)cc1` (stereo not given)?
CF NFkB block: -8; KKLEB cytotox: 3; TRPM1 prom inh: -13; Peg3 prom inh: -12; HIF-2a inh: -77; ABHD5 PLIN5 PPI: 79*; ABHD5-PLIN5 conf: 26*; HNF4 split-luc: 88*

How did Cc1cc(C(=O)NNC(=O)/C=C/c2ccco2)c(C)o1 do in these assays?
CF NFkB block: 0; KKLEB cytotox: 4; TRPM1 prom inh: 2; Peg3 prom inh: 6; HIF-2a inh: 0; ABHD5 PLIN5 PPI: 42*; ABHD5-PLIN5 conf: 66*; HNF4 split-luc: 49*

How did CN(C)c1ccc(-c2[nH][nH]c(=O)c2NC(=O)c2ccccn2)cc1 do in these assays?
CF NFkB block: 3; KKLEB cytotox: 1; Peg3 prom inh: -14; HIF-2a inh: -29; ABHD5 PLIN5 PPI: 60*; ABHD5-PLIN5 conf: 7; HNF4 split-luc: 45*

How did O=c1[nH]cc(S(=O)(=O)Nc2ccc3c(c2)OCO3)c(=O)[nH]1 do in these assays?
CF NFkB block: -12; KKLEB cytotox: 4; TRPM1 prom inh: 5; Peg3 prom inh: 0; HIF-2a inh: -26; ABHD5 PLIN5 PPI: 5
